The full list was thinned out, with hits kept by preference.
T cruzi growth-1: T. cruzi intracellular proliferation inhibitors, primary screen, cell-based, beta-gal Tulahuen parasites, NIH3T3 host, luminescence | AID 624255, 2012 | T. cruzi beta-gal in NIH3T3, GalScreen luminescence, 90 h | 77,000 compounds, 5.9% hits | inhibition, % at 8.34 µM;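 active means mean inhibition above about 93%, with at least 55% of replicates each passing it, limit read from the data, passing the limit was not always enough; inconclusive means only one of those two conditions holds; inactive means neither condition holds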
C diff HTS: C. difficile growth inhibitors, primary screen, HTS; AID 1259249, 2017; growth activity, negative = inhibition, % at 16 µg/mL (by protocol); Clostridium difficile clinical isolate growth, OD600, 24 h; hits give low values; 86,000 compounds, 0.25% hits;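 active means mean growth activity at or below -80% and every replicate also at or below -80%; inconclusive means mean at or below -80% but some replicate above -80%; inactive means mean growth activity above -80%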;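 further: 0% = DMSO wells and -100% = levofloxacin 16 µg/mL wells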
T cruzi growth-2: T. cruzi intracellular proliferation inhibitors, confirmation, cell-based, NIH3T3 host, beta-gal parasite, luminescence, cherry-pick; inhibition, % at 8.35 µM; AID 651739, 2012; 5,600 compounds, 72% hits; shares compounds with T cruzi growth-1; T. cruzi beta-gal in NIH3T3, GalScreen luminescence, 90 h;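 active means mean replicate inhibition above about 95% and at least 55% of replicates individually reaching it, limit read from the data; inconclusive means only one of the two criteria is met; inactive means neither criterion is met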
T cruzi growth-3: inhibitors of intracellular T. cruzi replication, confirmation, NIH3T3 host cells, beta-gal parasites, cherry-pick, set 2; AID 651740, 2012; T. cruzi beta-gal in NIH3T3, GalScreen luminescence, 90 h; shares compounds with T cruzi growth-1; inhibition, % at 2.09 µM; 5,600 compounds, 21% hits;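 active means mean inhibition above about 95%, with at least 55% of replicates also reaching it, limit read from the data; inconclusive means meets just one of the two conditions; inactive means meets neither condition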;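 further: plate controls were neutral control median for no effect and positive control median for full effect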
3T3 cytotox: cytotoxicity in mouse NIH/3T3 fibroblasts, confirmation, cytotoxicity control for T. cruzi proliferation inhibitor project, cell-based, cherry-pick, single point | 5,600 compounds, 14% hits | NIH/3T3 viability, CellTiter-Glo ATP luminescence, 90 h | shares compounds with T cruzi growth-1 | cytotoxicity (signal decrease), % at 8.35 µM;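 active means mean signal decrease across replicates above about 35% based on untreated-well scatter, with enough replicates individually passing, limit read from the data; inconclusive means no rule stated though some were filed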;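 further: 0% = median of neutral control wells and 100% = median of positive control wells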
NIH3T3 tox 2: NIH/3T3 fibroblast cytotoxicity, confirmation, cytotoxicity control, cell-based, cherry-pick, single point, set 2 | shares compounds with T cruzi growth-1 | NIH/3T3 viability, CellTiter-Glo ATP luminescence, 90 h | inhibition, % at 24.9 µM | 5,600 compounds, 56% hits | AID 651744, 2012;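 active means mean loss of cell viability signal at or above a set limit, and enough replicates individually reaching it; inconclusive means meets only the mean limit or only the replicate share; inactive means meets neither condition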;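 further: 0% = median of neutral control wells and 100% = median of positive control wells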
The depositor's hits bear a star; ? = inconclusive; nt = not tested or not shown; ! = not confirmed by another sample.

SMILES	T cruzi growth-1	C diff HTS	T cruzi growth-2	T cruzi growth-3	3T3 cytotox	NIH3T3 tox 2
OC[C@@H]1[C@@H](c2ccc(/C=C/c3ccccc3)cc2)[C@@H]2CN(Cc3cncnc3)CCCCN12	55	-3	nt	nt	nt	nt
C[C@@H]1CN([C@H](C)CO)C(=O)c2ccccc2-c2ccccc2CO[C@@H]1CN(C)Cc1ccncc1	73	2	nt	nt	nt	nt
C[C@H]1CN([C@@H](C)CO)C(=O)c2c(c3ccccc3n2C)-c2ccccc2CO[C@@H]1CN(C)C(=O)[C@@H](Cc1ccccc1)N(C)C	-9	-9	nt	nt	nt	nt
C[C@@H]1CN([C@@H](C)CO)C(=O)c2cc(N(C)C)ccc2O[C@@H](C)CCCCO[C@H]1CN(C)S(=O)(=O)c1ccccc1	32	-6	nt	nt	nt	nt
CC(C)NC(=O)N1CC[C@@H]2[C@@H](CO)N(C)c3ccc(-c4ccc(F)cc4)cc3[C@@H]21	100*	5	105*	101*	-22	49*
C/C=C/c1ccc([C@H]2[C@@H](CO)N(Cc3cncnc3)C23CN(C(=O)CC)C3)cc1	nt	7	nt	nt	nt	nt
C[C@@H]1CN([C@@H](C)CO)C(=O)c2cccc(N(C)C)c2O[C@H]1CN(C)Cc1ccc(C(F)(F)F)cc1	43	-3	nt	nt	nt	nt
C[C@H]1CN([C@@H](C)CO)C(=O)Cc2cc(NS(=O)(=O)c3cccs3)ccc2O[C@@H]1CN(C)C(=O)Nc1ccc(F)cc1	-9	-2	nt	nt	nt	nt
Cc1cccc(-c2ccc([C@H]3[C@@H](CO)N4CCCCN(C(=O)NC(C)C)C[C@@H]34)cc2)c1	92	-20	nt	nt	nt	nt
C[C@H](CO)N1C[C@H](C)[C@H](CN(C)C(=O)c2ccccc2)OCCCC[C@H](C)Oc2ccc(NC(=O)CCCCCC(=O)Nc3ccccc3N)cc2C1=O	100*	-1	108*	?	-7	-39
CC(C)NC(=O)N1CCCCN2[C@@H](CO)[C@H](c3ccc(C#Cc4ccccc4)cc3)[C@@H]2C1	106*	26	108*	78	27	105*
C[C@@H]1CN([C@@H](C)CO)C(=O)c2cc(C3=CCCC3)cnc2O[C@H]1CN(C)C(=O)Nc1ccc(C(F)(F)F)cc1	99*	-9	102*	56	21	6
OC[C@H]1[C@@H](c2ccc(/C=C/c3ccccc3)cc2)[C@@H]2CN(Cc3cncnc3)CCCCN12	102*	5	106*	34	21	105*
COc1cccc(S(=O)(=O)N2C[C@@H](O)COC[C@H]3O[C@@H](CC(=O)N4CCN(C)CC4)CC[C@@H]32)c1	30	nt	nt	nt	nt	nt
COc1ccc(NC(=O)N[C@H]2CC[C@H](CCNC(=O)c3cc(Cl)cc(Cl)c3)O[C@H]2CO)cc1	-5	nt	nt	nt	nt	nt
CCN1[C@H](C(=O)N[C@H](C)c2ccccc2)[C@@H](CO)[C@@H]2Cn3c(ccc(-c4cccc(F)c4)c3=O)[C@@H]21	76	2	nt	nt	nt	nt
C[C@H](CO)N1C[C@H](C)[C@@H](CN(C)CC2CCCCC2)Oc2ccc(NS(=O)(=O)c3ccc(Cl)cc3)cc2CC1=O	94	10	nt	nt	nt	nt
C[C@H]1CN([C@@H](C)CO)C(=O)c2cc(NC(=O)C3CCCCC3)ccc2O[C@H]1CN(C)C(=O)Nc1ccc(C(F)(F)F)cc1	32	15	nt	nt	nt	nt
O=C(C[C@@H]1C[C@@H]2c3cc(NC(=O)CC4CC4)ccc3O[C@@H]2[C@H](CO)O1)NCCN1CCCCC1	-123	0	nt	nt	nt	nt
CC=Cc1ccc2n(c1=O)C[C@@H]1[C@@H](CO)[C@H](C(=O)NCc3ccccn3)[C@H]2N1CC1CC1 (mixture of isomers)	60	-4	nt	nt	nt	nt
COCC(=O)N(C)C[C@@H]1Oc2ncc(C#CCC3CCCC3)cc2C(=O)N([C@H](C)CO)C[C@@H]1C	49	-14	nt	nt	nt	nt
O=S(=O)(NC[C@@H]1N[C@@H](CO)[C@H]1c1ccccc1)c1ccccc1	104*	-1	68	14	10	12
Cc1ccccc1-c1ccc([C@H]2[C@@H](CO)N3CCCCN(S(=O)(=O)c4cn(C)cn4)C[C@H]23)cc1	102*	-10	61	14	8	44*
C[C@H]1CN([C@@H](C)CO)C(=O)c2cc(C#CC3CCCCC3)cnc2O[C@H]1CN(C)S(=O)(=O)c1cccc(F)c1	nt	7	nt	nt	nt	nt
O=C(C[C@@H]1C[C@@H]2c3cc(NC(=O)c4cccnc4)ccc3O[C@@H]2[C@@H](CO)O1)NCCc1ccccc1	3	2	nt	nt	nt	nt
SMILES	T cruzi growth-1	C diff HTS	T cruzi growth-2	T cruzi growth-3	3T3 cytotox	NIH3T3 tox 2
COc1ccc(S(=O)(=O)N(C)C[C@@H]2Oc3ccc(NC(=O)Nc4c(C)noc4C)cc3CC(=O)N([C@H](C)CO)C[C@@H]2C)cc1	15	-5	nt	nt	nt	nt
C[C@@H]1CCCCO[C@H](CN(C)Cc2ccc(Cl)c(Cl)c2)[C@@H](C)CN([C@@H](C)CO)C(=O)c2cc(N(C)C)ccc2O1	106*	nt	100*	106*	15	106*
C[C@H](CO)N1C[C@H](C)[C@@H](CN(C)Cc2ccncc2)Oc2cc(-c3ccccc3F)ccc2S1(=O)=O	114*	9	96*	100*	59*	98*
COc1cccc(S(=O)(=O)N(C)C[C@H]2OCc3cn(nn3)CCCC(=O)N([C@@H](C)CO)C[C@@H]2C)c1	116*!	1	18	10	-8	-7
CCc1csc(N2[C@@H](C#N)[C@H](c3ccc(-c4cccc(F)c4)cc3)[C@@H]2CO)n1	105*	4	103*	46	31	27
C[C@H](CO)N1C[C@H](C)[C@H](CN(C)S(=O)(=O)c2ccccc2)Oc2ccc(NC(=O)CCN3CCOCC3)cc2C1=O	9	-6	nt	nt	nt	nt
CCCN1C[C@H](C)[C@H](OC)CN(C)C(=O)c2ccc(NC(=O)c3cccc(F)c3)cc2OC[C@H]1C	51	nt	nt	nt	nt	nt
COc1ccc2c3c([nH]c2c1)[C@H](CO)N(C(=O)Cc1ccccc1)CC31CCN(C(=O)Nc2ccccc2F)CC1	nt	2	nt	nt	nt	nt
C[C@H]1CN([C@@H](C)CO)C(=O)c2cc(NC(=O)Nc3cccc4ccccc34)ccc2O[C@@H]1CN(C)S(=O)(=O)c1ccc(Cl)cc1	42	-12	nt	nt	nt	nt
COc1ccc(NC(=O)N2CCCCN3[C@H](CO)[C@H](c4ccc(C#CCC(C)C)cc4)[C@@H]3C2)cc1	121*	-12	108*	96*	?	83*
